# This is a sample that favours compounds with a hit; in the whole collection about 9.7% have one here.
# M1 ag: M1 muscarinic receptor agonism; 3% of 64,000 active; B-score at 10 µM; CHO-M1 cells, Fluo-4 calcium fluorescence, agonist mode; stronger effect = higher value;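 active means fluorescence rise, raw or as B-score row- and column-corrected plate score, outside the 99.7% band of its plate's samples, either direction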
# Autofluor 339: intrinsic fluorescence of library compounds, ex339/em460 – biochemical, MLSMR library, data from DPM-DC assay, artefact control, profiling panel. 5.5% of 65,000 active. fluorescence fold increase at 10 µM. compound autofluorescence, ex339/em460 nm, NADH buffer; stronger effect = higher value; 1 = no-compound wells, NADH background;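 active means at 10 µM, mean starting fluorescence two-fold or more over control wells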;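 further: signal is the first read of a kinetic run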
# BAP1 inh: blocks human BAP1 ubiquitin-AMC hydrolysis; Q92560; 0.48% of 72,000 active; recombinant BAP1, Ub-AMC hydrolysis fluorescence kinetic; stronger effect = lower value; calls only at 20 µM; AID 436;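 active means activity remaining at or below 50% of control, provided the compound also passes the data quality filters; inactive means the rest, including low values that fail the filters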;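 further: 100% = DMSO wells rate and 0% = substrate alone blank rate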
# Target sequence (Q92560 whole entry, looked up): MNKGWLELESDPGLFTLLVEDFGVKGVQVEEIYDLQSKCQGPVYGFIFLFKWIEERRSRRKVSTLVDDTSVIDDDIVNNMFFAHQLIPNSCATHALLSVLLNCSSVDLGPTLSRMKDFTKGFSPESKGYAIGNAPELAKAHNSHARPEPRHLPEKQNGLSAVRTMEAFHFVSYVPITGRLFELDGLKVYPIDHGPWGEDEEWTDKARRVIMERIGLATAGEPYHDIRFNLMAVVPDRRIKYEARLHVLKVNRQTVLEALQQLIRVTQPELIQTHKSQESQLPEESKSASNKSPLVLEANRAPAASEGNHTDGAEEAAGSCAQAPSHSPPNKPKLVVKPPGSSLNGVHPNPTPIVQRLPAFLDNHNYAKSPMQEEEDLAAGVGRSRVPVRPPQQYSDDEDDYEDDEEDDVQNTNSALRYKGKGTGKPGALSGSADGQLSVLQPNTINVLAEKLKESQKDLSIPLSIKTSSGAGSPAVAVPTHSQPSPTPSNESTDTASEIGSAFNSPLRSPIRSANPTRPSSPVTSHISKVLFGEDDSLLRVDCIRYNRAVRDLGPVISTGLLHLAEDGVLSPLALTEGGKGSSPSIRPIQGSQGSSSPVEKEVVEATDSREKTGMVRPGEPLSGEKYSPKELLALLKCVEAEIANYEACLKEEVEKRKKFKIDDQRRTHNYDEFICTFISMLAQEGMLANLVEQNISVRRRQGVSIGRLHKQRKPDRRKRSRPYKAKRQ
# Abs 340nm: compound absorbs light at 340 nm; compound absorbance at 340 nm, fold over control; fold change at 10 µM; 65,000 tested, under 10 active;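 active means at 10 µM dose, initial 340 nm absorbance at least 2 fold that of control wells; inactive means change under 2 fold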;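 further: initial absorbance extrapolated from kinetic A340 decline of NADH oxidation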
# M1 antagonist: blocks the rat M1 muscarinic receptor response to acetylcholine; 3.4% of 64,000 active; B-score at 10 µM; CHO-M1 cells, Fluo-4 calcium, ACh EC80 antagonist mode; stronger effect = lower value; P08482; AID 628;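 active means calcium fluorescence response, raw or row-and-column corrected B-score, differing from the plate sample mean either way at a set confidence level, mostly lower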
# WNV protease inh: WNV NS2B-NS3 proteinase inhibition | P06935 | WNV NS2B-NS3 protease, fluorogenic substrate Ex360/Em465; stronger effect = lower value | z-score (test concentration not listed) | 0.18% of 65,000 active; in the data active means z-score below about -3
# * = called active by the depositor; i = inactive; nt = not tested or not shown.
SMILES,M1 ag,Autofluor 339,BAP1 inh,Abs 340nm,M1 antagonist,WNV protease inh
Cc1ccc(C2=CC(c3ccc(N(C)C)cc3)n3nnnc3N2)cc1 (stereo not given),-0.0458,1.29,i,1.06,-0.603,-0.11
C[C@H](NC(=O)NCc1cccs1)C(=O)O,-0.207,1.02,i,0.97,0.148,-0.11
COc1ccc(C2C3=C(CC(C)(C)CC3=O)Nc3c2c(=O)[nH]c2nc(C)nn32)cc1 (stereo not given),-1.74,2.54*,i,1.05,-0.217,-0.25
O=C1CCCC2=C1C(c1cccs1)n1nc(SCc3ccccc3F)nc1N2 (stereo not given),-0.606,2.16*,i,1.03,-0.211,0.82
Cc1cc(C)c2oc(-c3ccc(C)c(N=Cc4cccc([N+](=O)[O-])c4O)c3)nc2c1,nt,nt,i,nt,nt,nt
CCCN1C2CCCC1CC(NC(=O)c1ccccc1)C2 (stereo not given),-0.0937,0.94,i,1,-2.52,-0.28
COc1cccc(N2CCN(c3ncnc4c3[nH]c3ccc(F)cc34)CC2C)c1 (stereo not given),7.78*,1.52,nt,1.03,-6.13*,-0.33
CCS(=O)(=O)N1Cc2ccccc2CC1C(=O)N1CCN(c2cccc(C)c2C)CC1 (stereo not given),2.11,1.1,i,1.02,-0.137,-3.14*
c1cc(-c2nc3ccccc3o2)nc(-c2nc3ccccc3o2)c1,-0.383,1.16,i,0.98,0.331,0.56
c1ccc(-c2ccccc2-c2nc(-c3ccncc3)no2)cc1,-0.81,1.07,i,1.03,0.279,0.85
O=C(Nc1ccncc1)c1cc2c(ccc3ccccc32)oc1=O,nt,nt,i,nt,nt,nt
CCOc1cc(S(=O)(=O)NCCc2ccccc2C)c(OCC)cc1-n1cnnn1,-0.0803,3.85*,i,1.06,-0.578,0.65
Cc1ccc2cccc(SCC(=O)N3CCOCC3)c2n1,-0.0173,2.48*,i,0.99,0.535,0.26
Cc1nc2ccc(Cl)cc2c(-c2ccccc2)c1C1=NN(C(=O)CCC(=O)O)C(c2cccc(Br)c2)C1 (stereo not given),nt,nt,i,nt,nt,nt
CC(C)N1CC2(c3ccccc31)N1CC3(C)CN2CC(C)(C1)C3=O (stereo not given),nt,nt,i,nt,nt,nt
CC(=O)c1ccc(Oc2ncnc3sccc23)c(CN2CCOCC2)c1,-2.85*,1.04,i,1,0.0286,2.04
COc1ccc(-c2cc3nc(-c4ccccc4)cc(N4CCC5(CC4)OCCO5)n3n2)cc1,1.17,4.85*,nt,1.03,-0.557,-1.08
COC(=O)c1cc2nc(-c3ccccc3)cc(C)n2n1,-0.132,3.65*,nt,1.03,0.108,-0.56
COc1ccc(-c2cc(C(F)(F)F)nc(SCC(=O)NCc3ccco3)n2)cc1OC,-0.672,2.73*,i,1.01,0.437,-0.7
CCOC(=O)c1c(-c2ccccc2)c2cc([N+](=O)[O-])ccc2[nH]c1=O,nt,nt,i,nt,nt,nt
COc1ccc(-c2nc3cc(NC(=O)c4ccc5c(c4)OCO5)ccc3o2)cc1,0.292,3.38*,nt,1.06,0.592,-0.55
COc1ccccc1NC(=O)Nc1ccnn1C1CCCCC1,-0.041,1.16,nt,0.98,0.00594,0.74
CC1=C(C(=O)OCC2CCCO2)C(c2cccs2)C2=C(CC(C)(C)CC2=O)N1 (stereo not given),nt,nt,i,nt,nt,nt
O=c1c2c([nH]c3ccccc13)C(=C1CCCC1)CC2,0.773,2.11*,i,1.12,-0.143,-0.34
O=C1c2ccccc2C(=O)c2c1cccc2S(=O)(=O)N1CCOCC1,nt,nt,i,nt,nt,nt
SMILES,M1 ag,Autofluor 339,BAP1 inh,Abs 340nm,M1 antagonist,WNV protease inh
CC1=C(C(=O)OCCc2ccccc2)C(c2cccc([N+](=O)[O-])c2)C2=C(CC(c3ccccc3)CC2=O)N1 (stereo not given),nt,nt,i,nt,nt,nt
CCOc1ccc(-c2nc(C#N)c(N3CCN(C)CC3)o2)cc1,0.88,2.92*,nt,1.04,0.146,0.76
O=C(Nc1cccc(F)c1)c1cccc(Cl)c1,nt,nt,i,nt,nt,nt
CC(C)(C)C1CCc2[nH]c3ccccc3c(=O)c2C1 (stereo not given),1.05,1.16,i,1.09,0.102,-0.46
CCCn1c(=N)c(C(=O)NCC2CCCO2)cc2c(=O)n3cccc(C)c3nc21 (stereo not given),0.795,3.69*,nt,1.02,-1.09,8.74
N#Cc1nc(-c2ccco2)oc1N1CCc2ccccc2C1,3.85*,3.84*,nt,1.07,0.733,-0.02
c1ccc(Cn2c(SCc3cn4cccnc4n3)nnc2-c2ccco2)cc1,-0.137,2.24*,nt,1.03,-0.176,-0.92
